# Data reported in PubChem BioAssay.
# For part of these data: Measured potencies and affinities stand elsewhere. Calls of active or inactive are those of the source.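 How the source made its calls, unless noted: active means dose curve with midpoint inside tested range, moderate steepness, plateau gap beyond fit error, low compound glow and bead-link interference; inactive means the rest.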
# Key:
# [1] = target: Cell division control protein 42 homolog (Homo sapiens) (UniProt P60953); assay: inhibition of fluorescent GTP binding to constitutively active Cdc42 – biochemical, multiplex bead flow cytometry, Bodipy-FL-GTP, dose response (AID 1333;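 active means fitted half-maximal concentration within the tested dose range, moderate curve steepness, a statistically real signal drop, and little compound fluorescence or tag-binding interference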)
# Cell division control protein 42 homolog (Homo sapiens), sequence (P60953 whole entry, looked up): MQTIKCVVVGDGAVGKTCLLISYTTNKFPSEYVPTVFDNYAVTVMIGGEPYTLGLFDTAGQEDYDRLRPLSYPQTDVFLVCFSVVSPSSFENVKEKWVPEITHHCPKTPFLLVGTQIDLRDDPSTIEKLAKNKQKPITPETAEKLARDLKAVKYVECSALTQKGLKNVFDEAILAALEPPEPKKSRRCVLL
# [2] = target: Cell division control protein 42 homolog (Homo sapiens) (UniProt P60953); assay: inhibition of fluorescent GTP binding to wildtype Cdc42 – biochemical, multiplex bead flow cytometry, Bodipy-FL-GTP, dose response (AID 1334;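 active means fitted half-maximal concentration within the tested range, moderate curve steepness, significant signal drop, and little compound fluorescence or bead-linkage interference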); details: bead-based flow cytometry, Bodipy-FL-GTP binding to GST-Cdc42; at 100 µM (top of the series) unless noted
# [3] = target: GTPase HRas (Homo sapiens) (UniProt P01112); assay: Ras wt fluorescent GTP loading blockade – biochemical, wildtype, multiplex bead flow cytometry, dose response (AID 1335;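 active means fitted half-maximal concentration within 10 nM to 100 µM, steepness 0.5 to 2, significant signal drop, low assay interference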); details: bead-based flow cytometry, Bodipy-GTP binding to GST-Ras; at 100 µM (top of the series) unless noted
# GTPase HRas (Homo sapiens), sequence (P01112 whole entry, looked up): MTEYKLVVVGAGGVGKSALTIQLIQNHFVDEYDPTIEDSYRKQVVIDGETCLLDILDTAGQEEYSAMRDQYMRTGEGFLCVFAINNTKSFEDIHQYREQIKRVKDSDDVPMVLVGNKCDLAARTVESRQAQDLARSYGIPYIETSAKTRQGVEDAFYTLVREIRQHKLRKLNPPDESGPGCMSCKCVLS
# [4] = system: Ras-related protein Rab-7a (dog), GTP binding; assay: blockers of fluorescent GTP binding to Rab7 – biochemical, wildtype, multiplex bead flow cytometry, dose response (AID 1336; call rule not given here)
# [5] = target: Ras-related C3 botulinum toxin substrate 1 (Homo sapiens) (UniProt P63000); assay: inhibition of wildtype Rac1 nucleotide loading – biochemical, multiplex bead flow cytometry, dose response (AID 1340); details: GST-Rac1 beads, Bodipy-FL-GTP binding; at 100 µM (top of the series) unless noted
# [6] = target: GTPase HRas (Homo sapiens) (UniProt P01112); assay: blockade of GTP loading onto mutant Ras – biochemical, activated mutant, multiplex bead flow cytometry, dose response (AID 1341;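 active means dose-response curve with midpoint inside the tested range, moderate steepness, significant amplitude and little compound fluorescence or bead-attachment interference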;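 further: GST-tagged constitutively activated Ras mutant immobilized on beads and multiplexed with other GTPases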)
SMILES,outcome [1],"fluorescence, percent of control (lower = inhibition) [2]","GTP binding, percent of control [3]",outcome [4],"GTP binding signal, raw median fluorescence (lower = inhibition) (MCF (arbitrary fluorescence units)) [5]",outcome [6]
O=C(CSc1nnc2c(n1)[nH]c1ccccc12)Nc1ccc(S(=O)(=O)Nc2ncccn2)cc1,inactive,33.3%,72.8%,inactive,148,inactive
CC(C)(C)CC(=O)NC(=S)NCc1ccco1,inactive,41.6%,90.5%,inactive,312,inactive
Cc1cccn2c(=O)c(/C=C3\SC(=S)N(CC(C)C)C3=O)c(NCCCOC(C)C)nc12,inactive,58.1%,191%,inactive,209,inactive
COc1cccc(OC)c1-c1nn2c(-c3cc(-c4ccccc4)n[nH]3)nnc2s1,inactive,131% [at 33.3 µM],1380%,inactive,438 [at 33.3 µM],inactive
Cc1nc2ncccn2c1-c1csc(Nc2ccccc2)n1,inactive,26.5%,40.8%,inactive,105,inactive
COc1cc(/C=N/NC(=O)c2cc3ccccc3cc2O)ccc1OCCN1CCCCC1,inactive,39.4%,91.1%,inactive,328,inactive
CC1=C(C)CC(C(=O)c2cc(C)ccc2C)C(C(=O)O)C1 (centres undefined),inactive,57.3%,88.3%,inactive,31,inactive
O=C(O)c1cc2ccccc2nc1OCc1ccccc1,inactive,49.1%,200%,inactive,46.4,inactive
O=C1OC(c2ccc(F)cc2)=C/C1=C\c1ccc([N+](=O)[O-])o1,inactive,49.1%,91.4%,inactive,283,inactive
COc1cc(/C=N/Nc2nc(C)nc3c2cnn3-c2ccccc2)ccc1O,inactive,87.1%,128%,inactive,241,inactive
CCc1ccc(Sc2cc(C(=O)O)c3ccccc3n2)cc1,inactive,57.8%,86%,inactive,31,inactive
Cc1nc2ccccn2c1-c1csc(Nc2cccc(O)c2)n1,inactive,35.4%,80.4%,inactive,216,inactive
CCOC(=O)c1nn(-c2ccccc2)c(=O)cc1SC(C)C,inactive,51.2%,61.6%,inactive,204,inactive
COc1cc(N2CCCC2)c(OC)cc1/C=C(/C#N)c1cccc(F)c1,inactive,137%,214%,inactive,210,inactive
COc1ccc2o/c(=N/NC(=O)c3cccs3)c(C(N)=O)cc2c1,inactive,28.1%,64.4%,inactive,160,inactive
O=C1CS/C(=N/N=C2C3CC4CC(C3)CC2C4)N1,inactive,48.5%,68.2%,inactive,214,inactive
Cc1ccc(-c2csc3nc4c5ccccc5c(NCCCN5CCOCC5)nn4c(=O)c23)cc1,inactive,32%,68.7%,inactive,176,inactive
O=C(CCN1CCCC1Cc1ccccc1)c1ccc2c(c1)OCCO2 (centres undefined),inactive,31.5%,82.4%,inactive,236,inactive
Cc1cc(OCCSc2nc3ccccc3n2CC(=O)O)ccc1Cl,inactive,58.4%,85.5%,inactive,29.6,inactive
COc1cccc2cc(-c3ccnc(=S)[nH]3)oc12,inactive,33.3%,70.7%,inactive,140,inactive
CN(/N=C/c1ccncc1)C1=NS(=O)(=O)c2ccccc21,inactive,53.9%,32.4%,inactive,181,inactive
COc1ccccc1OCCn1cc(C(=O)O)c2cccc(Cl)c21,inactive,53.4%,199%,inactive,56.2,inactive

SMILES,outcome [1],"fluorescence, percent of control (lower = inhibition) [2]","GTP binding, percent of control [3]",outcome [4],"GTP binding signal, raw median fluorescence (lower = inhibition) (MCF (arbitrary fluorescence units)) [5]",outcome [6]
COC(=O)C1=C(C)NC(=O)/C1=C\c1cc(C)n(-c2c(C)cccc2C)c1C,inactive,37%,84.9%,inactive,308,inactive
Nc1c([N+](=O)[O-])cc(-c2cnc[nH]2)cc1[N+](=O)[O-],inactive,38.5%,81.1%,inactive,190,inactive
CCNC(=S)N=Nc1c(O)[nH]c2ccc([N+](=O)[O-])cc12,inactive,32.4%,72.3%,inactive,141,inactive
Cc1nonc1OCCNc1ccc([N+](=O)[O-])cc1[N+](=O)[O-],inactive,50.3%,63.5%,inactive,209,inactive
CCCN1C(=O)/C(=C\C=C2\N(CC)c3ccccc3C2(C)C)SC1=S,inactive,104%,140%,inactive,307,inactive
COc1ccccc1OCCn1cc(C(=O)O)c2ccc(C)cc21,inactive,47.9%,184%,inactive,55.5,inactive
O=c1c2ccccc2nc2c3ccccc3c(NCCN3CCOCC3)nn12,inactive,42.6%,52.2%,inactive,132,inactive
O=C(COC(=O)C1(c2ccccc2F)CCCC1)Nc1ncc(C(F)(F)F)cc1Cl,inactive,47.6%,60.4%,inactive,194,inactive
Cc1ccc(O)c(N=Cc2cc(Cc3ccccc3)cc([N+](=O)[O-])c2O)c1,inactive,30.7%,72.6%,inactive,111,inactive
CSc1nsc(SC)c1NC(=O)OC1CCCCC1,inactive,43%,63.4%,inactive,196,inactive
COc1ccc(NC(=O)CSc2ccc3nnc(-c4cccnc4)n3n2)c(OC)c1,inactive,37.4%,72.3%,inactive,165,inactive
Cc1ccccc1COc1cccc(C)c1C(=O)O,inactive,58%,200%,inactive,56.1,inactive
O=S(=O)(Cc1ccc(Cl)cc1)c1ccccc1-c1nnc(-c2ccc(Cl)cc2)o1,inactive,84%,160%,inactive,172,inactive
Cc1ccc(CSc2ncccc2C(=O)O)cc1,inactive,67.9%,199%,inactive,284,inactive
CCCCn1c(O)c(N=NC(=O)c2ccccc2NS(=O)(=O)c2cccs2)c2ccccc21,inactive,37.3%,87.8%,inactive,280,inactive
CCN(CC)c1ccc(/C=C/C(=O)c2ccc(Br)cc2)cc1,inactive,312%,319%,inactive,0,inactive
CCCCCCCCCCCC(=O)c1c(O)cccc1O,inactive,28.4%,79.8%,inactive,241,inactive
COc1ccc(CNc2nc3c(c(=O)n(Cc4ccc(Br)cc4)c(=O)n3C)n2C)cc1,inactive,32%,83.8%,inactive,222,inactive
Cc1cc(C)cc(Nc2cc(C(=O)O)c3ccccc3n2)c1,inactive,58.9%,80.4%,inactive,30.7,inactive
CC(C)CCn1c(CN2CCN(Cc3ccccc3)CC2)nc2c1c(=O)n(C)c(=O)n2C,inactive,89.2%,165%,inactive,178,inactive
Cc1nc(-c2cnn(-c3ccccc3)c2)c2cc(C)oc2n1,inactive,61.7%,140%,inactive,140,inactive
CC(=O)N1C(=O)/C(=C2\SC(=S)N(NC(=O)c3ccc(O)cc3)C2=O)c2ccccc21,inactive,31.6%,70.8%,inactive,155,inactive

SMILES,outcome [1],"fluorescence, percent of control (lower = inhibition) [2]","GTP binding, percent of control [3]",outcome [4],"GTP binding signal, raw median fluorescence (lower = inhibition) (MCF (arbitrary fluorescence units)) [5]",outcome [6]
O=C(NNc1nc(-c2ccccc2)c2cc(Br)ccc2n1)c1ccc(S(=O)(=O)N2CCOCC2)cc1,inactive,40.3%,53.5%,inactive,124,inactive
N=c1oc2ccc3ccccc3c2cc1-c1nc(-c2ccccc2)cs1,inactive,32.3%,75%,inactive,209,inactive
N#Cc1ccc2ccn(CC(=O)N3CCCc4ccccc43)c2c1,inactive,40%,89.5%,inactive,351,inactive
COc1ccc(CNc2ccccc2C(=O)O)cc1,inactive,75.9%,93.4%,inactive,44.1,inactive
CCOc1ccc2c(c1)c(N=NC(=N)N)c(O)n2C,inactive,32.4%,70.3%,inactive,165,inactive
N#CC(c1ccc(Cl)nn1)c1ccc(Cl)cc1Cl (centres undefined),inactive,34.5%,77.7%,inactive,263,inactive
O=C(Nc1ccccc1C(=O)N1CCOCC1)C1CCC(=O)N1C1CCCC1 (centres undefined),inactive,51.3%,62.7%,inactive,210,inactive
Cc1cc(C(=O)CN2C(=O)C(=O)N(Cc3ccccc3)C2=O)c(C)n1-c1ccccc1F,inactive,34.9%,81.4%,inactive,260,inactive
COc1ccccc1Oc1ccccc1C(=O)O,inactive,100%,239%,inactive,271,inactive
CCOC(=O)Cn1nnnc1C(CC)N(Cc1cccs1)Cc1cc2cc(C)ccc2[nH]c1=O (centres undefined),inactive,96.4%,186%,inactive,194,inactive
COc1cc(/C=N/Nc2ccc(S(N)(=O)=O)cc2)cc(OC)c1OC,inactive,31.7%,75.4%,inactive,175,inactive
COCCNC(=O)c1cnn2c(C(F)F)cc(-c3ccccc3)nc12,inactive,40%,85.2%,inactive,204,inactive
O=C(CN1CCN(CCOCCO)CC1)N1c2ccccc2Sc2ccc(Cl)cc21,inactive,37.7%,82.2%,inactive,266,inactive
Cc1cc(N/N=C/c2ccc(O)cc2O)nc(-c2ccccc2O)n1,inactive,40.3%,48.8%,inactive,143,inactive
O=C(NCc1ccc(F)cc1)C(c1ccccc1)N(CC1CCCO1)C(=O)Cn1nnc2ccccc21 (centres undefined),inactive,53.6%,70.1%,inactive,0,inactive
CCn1cc(C(=O)OCC(=O)c2cc(C)n(-c3cccc(C(F)(F)F)c3)c2C)c(=O)c2ccc(C)nc21,inactive,37.1%,57.8%,inactive,137,inactive
C/C=C/c1ccccc1OCc1ccc(C(=O)O)o1,inactive,180%,326%,inactive,420,inactive
O=C(O)c1ccc(CNCc2ccc(F)cc2)s1,inactive,61.1%,84.5%,inactive,34.7,inactive
Oc1c(C(c2ccccn2)N2CCOCC2)ccc2cccnc12 (centres undefined),inactive,55.1%,70.9%,inactive,0,inactive
COc1cc([N+](=O)[O-])ccc1N=Nc1c(N)[nH]n(-c2ccccc2)c1=O,inactive,30.5%,74.5%,inactive,188,inactive
